# Source: PubChem BioAssay AID743311 (Broad Institute, 2014)
# Results with a measured potency or affinity are listed apart. Calls of active or inactive are those of the source. The rule behind the calls is not given here.
# Test: HepG2 cell cytotoxicity, dose response, cytotoxicity control, plate reader, dry powder, set 6 (AID 743311)
# Conditions: series mostly up to 26 µM
row,SMILES,outcome
1,Clc1ccc(OCCn2cnc3ccccc32)c(Cl)c1,inactive
2,COc1ccc(OCCn2cnc3ccccc32)cc1,inactive
3,COc1cccc(OCCn2cnc3ccccc32)c1,inactive
4,Cc1cccc(OCCn2c(=S)[nH]c3ccccc32)c1,inactive
5,COCc1nc2ccccc2n1CCOc1ccc(C(C)(C)C)cc1,inactive
6,FC(F)(F)c1cccc(OCCn2cnc3ccccc32)c1,inactive
7,CCCc1nc2ccccc2n1CCOc1ccccc1,inactive
8,Clc1ccccc1OCCn1cnc2ccccc21,inactive
9,Cc1cc2ncn(CCOc3ccccc3)c2cc1C,inactive
10,c1ccc2c(c1)ncn2CCOc1ccc2c(c1)CCC2,inactive
11,Cc1cccc(OCCn2c(=S)[nH]c3c(F)cccc32)c1,inactive
12,CCCCc1nc2ccccc2n1CCOc1ccccc1,inactive
13,CC(C)Oc1ccc(OCCn2cnc3ccccc32)cc1,inactive
14,Cc1ccc(C(C)C)c(OCCn2c(=O)[nH]c3ccccc32)c1,inactive
15,Clc1ccc(OCCn2cnc3ccccc32)cc1,inactive
16,CC(C)Oc1cccc(OCCn2cnc3ccccc32)c1,inactive
17,Cc1ccc(C(C)C)c(OCCn2c(NC#N)nc3ccccc32)c1,inactive
18,COc1cc(C)ccc1OCCn1cnc2ccccc21,inactive
19,Cc1ccccc1OCCn1cnc2ccccc21,inactive
20,Cc1ccc2c(c1)[nH]c(=S)n2CCOc1ccccc1,inactive
21,CCSc1nc2ccccc2n1CCOc1ccccc1,inactive
